Measurements taken from PubChem BioAssay (NCATS).
Records with an inconclusive call do not appear. Values without a mark were called inactive. Calls of active or inactive are those of the source. The call rests on the fitted dose curve; in most records, active means well fitted inhibition curve with a large enough effect; inconclusive means small, poorly fitted or top-dose-only effect; inactive means no such curve, though single readings can be large or run the other way.

Each molecule was assayed against Nuclear receptor ROR-gamma (Homo sapiens) (UniProt P51449) (assay: qHTS assay for small molecule antagonists of the retinoid-related orphan receptor gamma (ROR-gamma) signaling pathway (AID 651802; further: nearly all actives have a fitted effect of over 60% in size)). Conditions: ROR-gamma antagonist cell reporter assay; series mostly up to 92.2 µM; activity change, negative = inhibition: at the top concentration.
From the text: National Center for Advancing Translational Sciences [NCATS]
NIH Chemical Genomics Center [NCGC]
National Institutes of Environmental Health Sciences [NIEHS]
National Toxicology Program [NTP]
Nuclear steroid hormone receptors are involved in many biological processes including inflammatory responses, cell proliferation, and apoptosis. Environmental factors or compounds disrupting these nuclear receptor pathways and gene expression may promote susceptibility to immunotoxicants and autoimmune diseases. One important group of these expression factors are the retinoid-related orphan receptors. To assess compounds that may interfere with the retinoid-related orphan receptor gamma (ROR-gamma) transcription factor, a cell-based luciferase assay was used.
The CHO cell-based assay utilizes a TET-inducible ROR expression factor and ROR response element-LUC reporter gene. Reporter activity was induced using doxycycline and measured after 16hr incubation. Luminescence was read using Viewlux (PerkinElmer), where a decrease in reporter activity would show a decrease in luminescence.
1,000 cells in 4 uL/well were dispensed into white wall/solid bottom 1536-well plates using a Multidrop Combi (Thermo Scientific) dispenser. Following transfer of 23 nL compound or DMSO vehicle by a pin tool, the plates were treated with 1 ul doxycycline to induce reporter gene activity. After 16hr incubation at 37C and 5% CO2, 5uL one-glo (promega) was added to each plate and following 30 min incubation at room temperature, luminescence was quantified on a ViewLux (PerkinElmer) plate reader.
On the % scale 0 is the no-effect control and ±100 the full control effect; potency means the concentration at half of the fitted maximal effect.

Chain of Nuclear receptor ROR-gamma (Homo sapiens) (P51449 whole entry, looked up): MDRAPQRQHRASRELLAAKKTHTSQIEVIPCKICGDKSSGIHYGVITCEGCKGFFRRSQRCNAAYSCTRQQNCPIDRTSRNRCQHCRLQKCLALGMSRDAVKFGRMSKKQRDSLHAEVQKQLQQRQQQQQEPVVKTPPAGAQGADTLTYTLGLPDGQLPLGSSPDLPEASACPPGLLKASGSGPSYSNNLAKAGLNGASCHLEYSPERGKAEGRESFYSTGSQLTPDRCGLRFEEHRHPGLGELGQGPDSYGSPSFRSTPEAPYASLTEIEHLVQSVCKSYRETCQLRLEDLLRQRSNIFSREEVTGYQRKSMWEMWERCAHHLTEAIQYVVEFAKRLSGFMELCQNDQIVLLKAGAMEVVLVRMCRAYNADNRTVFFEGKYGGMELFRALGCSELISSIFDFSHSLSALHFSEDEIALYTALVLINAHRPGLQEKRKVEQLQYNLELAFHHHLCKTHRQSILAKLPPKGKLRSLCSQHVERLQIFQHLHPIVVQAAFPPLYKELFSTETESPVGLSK

SMILES | Potency | activity change, negative = inhibition
CCCOC(=O)c1ccc(O)cc1 | inactive | –
O=C(O)c1cc(O)c(O)c(O)c1 | – | -5.22%
c1ccc2sc(SSc3nc4ccccc4s3)nc2c1 | – | 7.75%
N=C1N=C(N)c2cc3ccccc3cc21 | 59.6 µM (active) | –
CCCCCCCCCCCCCCCCCC(=O)O | – | -31.9%
O=C(O)/C=C\C(=O)O | – | -15.2%
NCCO | – | 5.81%
S=c1[nH]c2ccccc2s1 | – | -3.24%
c1cnc2c(c1)ccc1cccnc12 | 2.37 µM (active) | –
CN(C)CCC(c1ccc(Cl)cc1)c1ccccn1 (stereo not given) | – | -0.196%
CC(C)NCC(O)COc1cccc2ccccc12 (stereo not given) | – | -6.24%
Nc1ccc([N+](=O)[O-])cc1O | – | -25.3%
CN(C)c1ccc(N=NS(=O)(=O)O)cc1 | 5.96 µM (active) | –
C#C[C@]1(O)CC[C@H]2[C@@H]3CCc4cc(O)ccc4[C@H]3CC[C@@]21C | 33.5 µM (active) | –
Nc1ccc(O)c(C(=O)O)c1 | – | 5.17%
